The record followed here is the supplement of paper PMC6555819.

In the first experiment the test system is PPARg:RXRa DBDmut IVT, anti-RXR (DBD mutation: RXRa K156A/R161A, NR concentration 270 nM, RXRa partner concentration 90 nM). As to the kind of experiment: PBM binding z-score (relative to random genomic background probes); higher = stronger binding; sequences stand for … in GC…GCGATTGACAGCGTAGAATGAAGG
An outline of the steps: (§1)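 Scanned fluorescence from custom Agilent 4×180K protein-binding microarrays was regression-normalized. Binding z-scores use random background probes as reference. Ligand-free nuclear receptor dimers were incubated on the arrays for 1 h and detected with antibodies against each partner (one per run).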
In turn, AATATTAGTTGAGACGAGGGCAACCGATAGGTTG had a PBM binding z-score of 0.326.
On the same count and under the same terms, as for GCATATAGGTAATACAAGGTGATAGTCCGATTGT, the figure is 4.05; as for CCTACTGGTCCACGAAAGGTCATTGATTCAGTGA, 0.842; as for GCGAGTGGGGCATCAGCAGGTTACCATAACTTAA, 3.22.
In turn, AGAATGAGGTTGTTAAGATCAGGGAATTGCGGTC displayed a PBM binding z-score of 0.255.
Same read-out and setting: as for TCCAGCAGGCCAGAGGGTCACTCAAGAGGTACGG, the figure is 0.933.
The sequence GCTTGTAGATAAAGGTTAAGAAAGACTAAGCTAA returned a PBM binding z-score of -0.151.
Same read-out and setting: as for CAGCCTAGGTCTGGGCCAGTATAGGAGGAACGTT, the figure is -0.647; as for CCTAGTTGGTCGAGGTCACACACGCTATAGGTAC, 1.44; as for ACTCGGAGCACAAAGGTCAGAGCTACGCCAGTGA, 0.735.
TCATATAGGTAAAAGGTGAAAGTCGGTGTGGTAA gave a PBM binding z-score of 5.72.
CCTCGGAGGCCAGAAGGTCAGAGCTGTCCGCTTT returned a PBM binding z-score of -0.00859.
With TATACAGGGTCAAAGGCCCGAGTACGAATGTCGA, the PBM binding z-score was found to be 1.95.
On the same count and under the same terms, as for CGTCCAAGGTCAATGCTCGGTCAGTGAAAGCATT, the figure is 3.28; as for TCTATTACTTGAAGGGCAACCGACGAGTCCGTTT, 2.52; as for CCGAGTAGTTTATGGGGCATTCAGGCAACGGTGA, 1.6.
Same read-out and setting: as for TCGAGTAGATTAGTCGGGGCATTCAGCCAACATA, the figure is 0.609; as for CGTCCAAGATCAGCAGGTCAGTGAAAGCGACGTG, 0.000191.

For another experiment, the system named is PPARg:RXRa IVT, anti-PPARg (NR concentration 270 nM, RXRa partner concentration 90 nM). The experiment is described as above. In short, it runs like this: as §1
Regarding GCTAGCAGGCCATTTGAGTCACTCAATGACGGGC, the PBM binding z-score is -0.00694.
The same measure, in the same setting: the value for TAGCCTAGGTCATTCAGGGGCCAGTATAGAAAGC was 2.89.
Regarding ATCTCTAGTTAAAGTTCAGTGAAAGATCGATAGA, the PBM binding z-score stood at 0.671.
ATATGTAGGTTAGCTGGGTTCATTCAGACTAGGC had a PBM binding z-score of 6.16.
On the same count and under the same terms, the value for TCTATTAGTTCATTAGGGCAACCGAAACAGCGGA was 2.95.
Sequence CCTGCTAGGTCATGGTCCGCTAATCTACAGTATG came in with a PBM binding z-score of 3.6.
On to TGTAGCAGGCCAGAGGGTCACTCAAGAGGTACGG, for which the PBM binding z-score came to 1.1.
Take CGAACTAGGTCAGAACAAGACAGTGAAGGATGAT: the PBM binding z-score worked out at 7.43.
On the same count and under the same terms, the value for ATCTCTAGGTAACAAGTTGAGTGAAAGAGAGGAC was 2.71.
Still for that read-out and setting: the value for AGTCAAAGCTCAGGACGAGGTAACGTAAAGCACG was -0.0403; that for ACTAGTTGGTCAGCTGAGGTCAGACACAATTCGG was 1.86.
CCTTACGGGTCACGCGGTTATAGCACGACGAGCG displayed a PBM binding z-score of 4.96.
Take TCTTGTAGAGCAAGCAGGTTAAGAAAGCCTGAGT: the PBM binding z-score worked out at 0.824.
Same read-out and setting: as for ATACCAAGGGGATCGTGAGGTCGTTGATACTAAC, the figure is -0.121.
Still for that read-out and setting: the value for AGTCAAAGTTCAGGTCGAGGTAACGTAAAGCACG was 2.16; that for CCAGACAGGTGAGAAGGTAACCCAGCCTCGATTA was 0.79.
Still for that read-out and setting: as for CCTAGCAGGCCAATCTGGGTCACTCAAGGCTTGA, the figure is 5.12.
TCATATAGGTACAGGTGAAAGTCGAACGATATGA came in with a PBM binding z-score of 1.83.
Turning to CAAACTAGGTCAAGGACAAAGTCGGTTTGTGCCA, the PBM binding z-score was 8.47.
On the same count and under the same terms, as for TCAAATAGGTAATACAGGTGAAAGTCGGCATCTA, the figure is 2.94; as for GCTTGTAGATCGAGGTTAAGAAAGACTAAGCTAA, 0.569; as for ACTATTAGTTCAGACGAGGGCAACCGATAGGTTG, 0.891.
Still for that read-out and setting: as for AATATTAGTTGAGACGAGGGCAACCGATAGGTTG, the figure is 0.882.
The same measure, in the same setting: as for GCATATAGGTAATACAAGGTGATAGTCCGATTGT, the figure is 2.84; as for CCTACTGGTCCACGAAAGGTCATTGATTCAGTGA, 1.87; as for GCGAGTGGGGCATCAGCAGGTTACCATAACTTAA, 2.59.
In the case of AGAATGAGGTTGTTAAGATCAGGGAATTGCGGTC, the PBM binding z-score is -0.103.
TCCAGCAGGCCAGAGGGTCACTCAAGAGGTACGG gave a PBM binding z-score of 0.217.
The same measure, in the same setting: the value for GCTTGTAGATAAAGGTTAAGAAAGACTAAGCTAA was 0.466; that for CAGCCTAGGTCTGGGCCAGTATAGGAGGAACGTT was -0.716.
Still for that read-out and setting: the value for CCTAGTTGGTCGAGGTCACACACGCTATAGGTAC was 3.16.
In turn, ACTCGGAGCACAAAGGTCAGAGCTACGCCAGTGA had a PBM binding z-score of 2.74.
Consider TCATATAGGTAAAAGGTGAAAGTCGGTGTGGTAA, for which the PBM binding z-score was found to be 5.59.
Still for that read-out and setting: the value for CCTCGGAGGCCAGAAGGTCAGAGCTGTCCGCTTT was -0.274; that for TATACAGGGTCAAAGGCCCGAGTACGAATGTCGA was 4.09.
In the case of CGTCCAAGGTCAATGCTCGGTCAGTGAAAGCATT, the PBM binding z-score amounted to 3.36.
The same measure, in the same setting: as for TCTATTACTTGAAGGGCAACCGACGAGTCCGTTT, the figure is 0.782; as for CCGAGTAGTTTATGGGGCATTCAGGCAACGGTGA, 1.4; as for TCGAGTAGATTAGTCGGGGCATTCAGCCAACATA, -0.356.
In turn, CGTCCAAGATCAGCAGGTCAGTGAAAGCGACGTG came in with a PBM binding z-score of -0.104.

For another experiment, the system named is PPARg DBDmut:RXRa IVT, anti-PPARg (DBD mutation: PPARg1 K132A/R137A, NR concentration 270 nM, RXRa partner concentration 90 nM). Described as above. An outline of the steps: as §1
In turn, GCTAGCAGGCCATTTGAGTCACTCAATGACGGGC had a PBM binding z-score of -0.509.
Same read-out and setting: the value for TAGCCTAGGTCATTCAGGGGCCAGTATAGAAAGC was -0.179.
On the same count and under the same terms, as for ATCTCTAGTTAAAGTTCAGTGAAAGATCGATAGA, the figure is 0.424; as for ATATGTAGGTTAGCTGGGTTCATTCAGACTAGGC, 1.92.
In turn, TCTATTAGTTCATTAGGGCAACCGAAACAGCGGA registered a PBM binding z-score of 1.5.
CCTGCTAGGTCATGGTCCGCTAATCTACAGTATG registered a PBM binding z-score of -0.11.
On the same count and under the same terms, as for TGTAGCAGGCCAGAGGGTCACTCAAGAGGTACGG, the figure is -0.559; as for CGAACTAGGTCAGAACAAGACAGTGAAGGATGAT, 2.55.
In turn, ATCTCTAGGTAACAAGTTGAGTGAAAGAGAGGAC came in with a PBM binding z-score of 1.43.
Same read-out and setting: the value for AGTCAAAGCTCAGGACGAGGTAACGTAAAGCACG was -0.126; that for ACTAGTTGGTCAGCTGAGGTCAGACACAATTCGG was 0.583; that for CCTTACGGGTCACGCGGTTATAGCACGACGAGCG was 0.683.
In turn, TCTTGTAGAGCAAGCAGGTTAAGAAAGCCTGAGT displayed a PBM binding z-score of -0.533.
For the sequence ATACCAAGGGGATCGTGAGGTCGTTGATACTAAC, the PBM binding z-score was -0.0494.
Still for that read-out and setting: the value for AGTCAAAGTTCAGGTCGAGGTAACGTAAAGCACG was 0.434.
The same measure, in the same setting: the value for CCAGACAGGTGAGAAGGTAACCCAGCCTCGATTA was -0.0117.
The same measure, in the same setting: as for CCTAGCAGGCCAATCTGGGTCACTCAAGGCTTGA, the figure is -1.06; as for TCATATAGGTACAGGTGAAAGTCGAACGATATGA, 1.45.
CAAACTAGGTCAAGGACAAAGTCGGTTTGTGCCA had a PBM binding z-score of 0.998.
In the case of TCAAATAGGTAATACAGGTGAAAGTCGGCATCTA, the PBM binding z-score stood at 1.25.
GCTTGTAGATCGAGGTTAAGAAAGACTAAGCTAA had a PBM binding z-score of -0.125.
On to ACTATTAGTTCAGACGAGGGCAACCGATAGGTTG, for which the PBM binding z-score was determined as 0.625.
The same measure, in the same setting: the value for AATATTAGTTGAGACGAGGGCAACCGATAGGTTG was 0.648; that for GCATATAGGTAATACAAGGTGATAGTCCGATTGT was 1.05; that for CCTACTGGTCCACGAAAGGTCATTGATTCAGTGA was 0.736.
On the same count and under the same terms, as for GCGAGTGGGGCATCAGCAGGTTACCATAACTTAA, the figure is -0.589; as for AGAATGAGGTTGTTAAGATCAGGGAATTGCGGTC, -0.954.
The same measure, in the same setting: as for TCCAGCAGGCCAGAGGGTCACTCAAGAGGTACGG, the figure is -0.437; as for GCTTGTAGATAAAGGTTAAGAAAGACTAAGCTAA, 0.79; as for CAGCCTAGGTCTGGGCCAGTATAGGAGGAACGTT, -1.17.
In turn, CCTAGTTGGTCGAGGTCACACACGCTATAGGTAC yielded a PBM binding z-score of 1.31.
The same measure, in the same setting: the value for ACTCGGAGCACAAAGGTCAGAGCTACGCCAGTGA was -0.286.
Still for that read-out and setting: the value for TCATATAGGTAAAAGGTGAAAGTCGGTGTGGTAA was 2.1; that for CCTCGGAGGCCAGAAGGTCAGAGCTGTCCGCTTT was -1.71.
Still for that read-out and setting: the value for TATACAGGGTCAAAGGCCCGAGTACGAATGTCGA was 1.37.
Sequence CGTCCAAGGTCAATGCTCGGTCAGTGAAAGCATT came in with a PBM binding z-score of -0.42.
In turn, TCTATTACTTGAAGGGCAACCGACGAGTCCGTTT showed a PBM binding z-score of 1.07.
The same measure, in the same setting: as for CCGAGTAGTTTATGGGGCATTCAGGCAACGGTGA, the figure is -0.427.
Still for that read-out and setting: the value for TCGAGTAGATTAGTCGGGGCATTCAGCCAACATA was -0.764; that for CGTCCAAGATCAGCAGGTCAGTGAAAGCGACGTG was -0.863.
